From PubChem BioAssay come the findings set out here.

Inconclusive results are not listed. The source made the active and inactive calls.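 How the source made its calls, unless noted: active means normalized viability below 100% at a tested concentration; inactive means the rest.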

Assay [1] can be described thus: growth inhibition of DIPG glioma cells, dose response, cell-based, JHH-DIPG-1, MIPE4.0, CellTiter-Glo, qHTS (AID 1347062; cut-off not given, nearly all actives have AC50 up to about 27 µM;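 on AC50: cells exposed to compound for two days before readout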). The settings on record: JHH-DIPG-1 viability, CellTiter-Glo ATP luminescence. On the technique in general: ATP-based viability assays read luminescence as a measure of living cells.
The nature of assay [2]: growth inhibition of DIPG glioma cells, dose response, cell-based, SU-DIPG-IV, MIPE4.0, CellTiter-Glo, qHTS (AID 1347063; cut-off not given, nearly all actives have AC50 up to about 30 µM;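 further: compound exposure lasted 48 hours before the viability readout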). To be noted: SU-DIPG-IV viability, CellTiter-Glo ATP luminescence.
Assay [3] is described as follows: growth inhibition of DIPG glioma cells, dose response, cell-based, SU-DIPG-XIII, MIPE5.0, CellTiter-Glo, qHTS (AID 1347064; cut-off not given, nearly all actives have AC50 up to about 23 µM;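 on AC50: cells exposed to compound for 48 hours before the viability read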). The settings on record: SU-DIPG-XIII viability, CellTiter-Glo ATP luminescence.
A short description of assay [4]: viability loss in pontine glioma line – cell-based, SU-DIPG-XXV, MIPE5.0, CellTiter-Glo, qHTS, dose response (AID 1347065; cut-off not given, nearly all actives have AC50 up to about 26 µM;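 further: cells exposed to compound for 48 hours before ATP readout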). The settings on record: CellTiter-Glo ATP luminescence.
Assay [5] can be described thus: SU-DIPG-VI glioma cell viability, MIPE4.0 library, CellTiter-Glo luminescence, qHTS (AID 1347066; cut-off not given, nearly all actives have AC50 up to about 30 µM;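 further: cells exposed to compound for 48 hours before readout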). The settings on record: CellTiter-Glo ATP luminescence.
Assay [6] can be described thus: JHH-DIPG-1 glioma cell viability, MIPE5.0 library, CellTiter-Glo luminescence, qHTS (AID 1347067; cut-off not given, nearly all actives have AC50 up to about 26 µM;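 further: cells exposed to compound for 48 hours before readout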). To be noted: JHH-DIPG-1 glioma viability, CellTiter-Glo ATP luminescence.
The nature of assay [7]: SU-DIPG-XXV glioma cell viability, MIPE5.0 library, qHTS (AID 1347068; cut-off not given, nearly all actives have IC50 up to about 30 µM;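 on IC50: cells exposed to compound for 48 hours before viability readout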).
Assay [8] in a line: sensitizers of A549 cells to miR-34 induction, primary screen, imaging, A549 dox-inducible miR-34, nuclei and caspase counts (AID 1347080;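 active means compounds whose cell count with miR-34 switched on is under 0.7 times the count with it off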). To be noted: A549 miR-34 inducible, Hoechst nuclei count, 48 h.
The nature of assay [9]: modifiers of HSF1 nuclear foci, imaging, Selleck Cancer Library (AID 1347162; in the data active means plate-normalised HSF1 focus index below about 0.46). To be noted: human cells, at 10 µM; SSMD: measured here: HSF1 foci SSMD mean; cell count: measured here: cell number; plate-normalised HSF1 focus index: stronger effect = lower value.
Assay [10] is described as follows: survival rescue of mitochondrial mutant cells in low glucose, primary screen, MELAS cybrids, Rieske KO mouse fibroblasts, CellTiter-Glo (AID 1508586;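 active means mean z-score across replicates of 1.96 or higher in either the MELAS or the Rieske mutant cell line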;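 further: z relative to plate mean and SD of compound and empty wells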).
Assay [11] can be described thus: ovarian cancer cell viability with rucaparib, profiling panel, oncology-focused library, rucaparib conditional (AID 1508598). To be noted: patient-derived ovarian cancer cells, CellTiter-Glo viability, 144 h, stronger effect = lower value.

`CC1(O)CC(c2nc(-c3ccc4ccc(-c5ccccc5)nc4c3)c3c(N)nccn23)C1` (stereo unspecified): the concentration at half-maximal activity (AC50) in [1] is 1.48 µM (active); in assay [2], 14.8 µM (active); in assay [3], 0.59 µM (active); in [4], 0.332 µM (active); in assay [5], 0.332 µM (active); in assay [6] it was 11.8 µM (active). The result in assay [7] was inactive. Moreover, the fold change in assay [8] (stronger effect = lower value, cell number ratio, induced over uninduced) was 1.03 (inactive); in [8] (measured here: relative caspase fold change +Dox/-Dox), 0.898. Also, the cell count in assay [8] (measured here: total cells with miR-34 induction, stronger effect = lower value) amounted to 2240; in [8] (measured here: total cells without miR-34 induction), 2180; in [9] it was 6580. Further, the SSMD in assay [9] stood at 1.94. In addition, the plate-normalised HSF1 focus index in assay [9] was 1.1 (inactive). Further, the z-score in [10] (MELAS cybrid survival, CellTiter-Glo 48 h, stronger effect = higher value) is -0.422 (inactive); in assay [10] (Rieske KO mouse fibroblast survival, CellTiter-Glo 72 h) it was 0.283. Also, the viability in assay [11] (at 0.000305 µM, OCI-C5x cells, with rucaparib 10 µM, 100% = cells with rucaparib alone) is 114% (inactive); in [11] (at 0.000305 µM, OCI-C5x cells, without rucaparib), 139% (inactive); in [11] (at 0.000305 µM, OCI-P5x cells, with rucaparib 20 µM, 100% = cells with rucaparib alone) it was 109% (inactive); in [11] (at 0.000305 µM, OCI-P5x cells, without rucaparib), 106% (inactive); in assay [11] (at 0.00122 µM, OCI-C5x cells, with rucaparib 10 µM, 100% = cells with rucaparib alone), 121% (inactive); in assay [11] (at 0.00122 µM, OCI-C5x cells, without rucaparib), 130% (inactive). Besides, the viability in [11] (at 0.00122 µM, OCI-P5x cells, with rucaparib 20 µM, 100% = cells with rucaparib alone) is 104% (inactive); in assay [11] (at 0.00122 µM, OCI-P5x cells, without rucaparib) it was 104% (inactive); in assay [11] (at 0.00488 µM, OCI-C5x cells, with rucaparib 10 µM, 100% = cells with rucaparib alone) it was 111% (inactive); in assay [11] (at 0.00488 µM, OCI-C5x cells, without rucaparib) it was 124% (inactive); in [11] (at 0.00488 µM, OCI-P5x cells, with rucaparib 20 µM, 100% = cells with rucaparib alone), 99.9% (active); in [11] (at 0.00488 µM, OCI-P5x cells, without rucaparib), 105% (inactive). For the same molecule, the viability in [11] (at 0.0195 µM, OCI-C5x cells, with rucaparib 10 µM, 100% = cells with rucaparib alone) is 115% (inactive); in assay [11] (at 0.0195 µM, OCI-C5x cells, without rucaparib), 127% (inactive); in assay [11] (at 0.0195 µM, OCI-P5x cells, with rucaparib 20 µM, 100% = cells with rucaparib alone), 104% (inactive); in [11] (at 0.0195 µM, OCI-P5x cells, without rucaparib), 106% (inactive); in [11] (at 0.0781 µM, OCI-C5x cells, with rucaparib 10 µM, 100% = cells with rucaparib alone) it was 114% (inactive); in [11] (at 0.0781 µM, OCI-C5x cells, without rucaparib), 133% (inactive). Further, the viability is 101% (inactive) in assay [11] (at 0.0781 µM, OCI-P5x cells, with rucaparib 20 µM, 100% = cells with rucaparib alone); 113% (inactive) in assay [11] (at 0.0781 µM, OCI-P5x cells, without rucaparib); 133% (inactive) in [11] (at 0.313 µM, OCI-C5x cells, with rucaparib 10 µM, 100% = cells with rucaparib alone); 57.9% (active) in assay [11] (at 0.313 µM, OCI-C5x cells, without rucaparib); 88.6% (active) in [11] (at 0.313 µM, OCI-P5x cells, with rucaparib 20 µM, 100% = cells with rucaparib alone); 96% (active) in assay [11] (at 0.313 µM, OCI-P5x cells, without rucaparib). For the same molecule, the viability in assay [11] (at 1.25 µM, OCI-C5x cells, with rucaparib 10 µM, 100% = cells with rucaparib alone) is 145% (inactive); in assay [11] (at 1.25 µM, OCI-C5x cells, without rucaparib) it was 134% (inactive); in [11] (at 1.25 µM, OCI-P5x cells, with rucaparib 20 µM, 100% = cells with rucaparib alone), 41.3% (active); in assay [11] (at 1.25 µM, OCI-P5x cells, without rucaparib), 66.2% (active); in assay [11] (at 5 µM, OCI-C5x cells, with rucaparib 10 µM, 100% = cells with rucaparib alone), 168% (inactive); in [11] (at 5 µM, OCI-C5x cells, without rucaparib) it was 153% (inactive). In addition, the viability in assay [11] (at 5 µM, OCI-P5x cells, with rucaparib 20 µM, 100% = cells with rucaparib alone) is 7.72% (active); in assay [11] (at 5 µM, OCI-P5x cells, without rucaparib), 32.8% (active).

For `CNC1CCC(N(Cc2cccc(-c3ccncc3)c2)C(=O)c2sc3ccccc3c2Cl)CC1` (stereo unspecified), the AC50 in assay [1] is 14.8 µM (active); in assay [2] it was 16.6 µM (active); in [4], 11.8 µM (active); in [5], 18.7 µM (active); in [6], 20.9 µM (active). The half-maximal inhibitory concentration (IC50) in [7] is 9.34 µM (active).

In the case of `COc1cc(C(=O)NC2CCN(C)CC2)ccc1Nc1ncc2c(n1)N(C1CCCC1)CCC(=O)N2C(C)C`, the AC50 in [1] is 16.6 µM (active); in [2] it was 7.43 µM (active); in assay [4], 23.5 µM (active); in assay [6], 23.5 µM (active). For the same molecule, the call in assay [7] was inactive.

On to `CC(=O)NC(C)c1ccc(Oc2ccc(OC(C)C)cc2)cc1` (stereo unspecified), for which the call in assay [1] and in [5] was inactive.

Consider `CCCCOCCOc1nc(-c2ccc(C(=O)O)c(F)c2)sc1C`, for which the outcome in [1], in [3], in assay [6] and in assay [7] was inactive.

For `CC(O)[C@@H]1NC(=O)[C@H](CCCCN)NC(=O)[C@@H](Cc2c[nH]c3ccccc23)NC(=O)[C@H](Cc2ccccc2)NC(=O)[C@@H](NC(=O)[C@H](N)Cc2ccccc2)CSSC[C@@H](C(=O)N[C@H](CO)[C@@H](C)O)NC1=O` (stereo partly specified), the result in assay [1], in assay [2] and in [5] was inactive.

For the molecule `C[C@@H](Cc1cc2c(c(C(N)=O)c1)N(CCCO)CC2)NCCOc1ccccc1OCC(F)(F)F`, the result in assay [1], in [2] and in [5] was inactive.

What is called AC50 is the midpoint of the concentration-response curve, whichever way the signal moves. Usually viability stands for a read-out of living cells in per cent, often relative to untreated cells. What is called IC50 is the concentration that inhibits the measured activity by half.
